HP1b binding inh – HTS for Inhibitors of HP1-beta Chromodomain Interactions with Methylated Histone Tails; AlphaScreen HP1-beta / biotin-H3K9me3 peptide binding; Potency, µM (doses to about 114 µM), without a hit: at the top dose activity change, negative = inhibition, hits mostly inhibitors; AID 540317, 2011; Chromobox protein homolog 1 (Homo sapiens), P83916; 0.56% of 390,000 active; also: nearly all actives have a fitted effect of over 70% in size
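Compound inhibition of the preformed complex between 50 nM HP1-beta and 50 nM biotinylated H3K9me3 peptide was read by AlphaScreen. Buffer was PBS pH 7.4 with 0.01% Tween-20. Incubations ran 30 min at room temperature, with 10 ug/mL donor/acceptor beads.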
Sfp inh – qHTS Assay for Inhibitors of Bacillus subtilis Sfp phosphopantetheinyl transferase (PPTase). 4'-phosphopantetheinyl transferase ffp (Bacillus subtilis), Q9F4F7. Biochemical Sfp PPTase activity, qHTS. Potency, µM, for inactives: largest response in the series, negative = inhibition, usual class: inhibitors. 3.5% of 310,000 active. AID 1490, 2009;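 also: the enzyme is Sfp with the accession as filed and its product quenches rhodamine fluorescence; 0% = enzyme reaction without inhibitor and -100% = no enzyme wells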
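Buffer: 50 mM Hepes-Na pH 7.6, 10 mM MgCl2, 0.01% Nonidet P-40, 0.01% BSA. Enzyme 15 nM, pre-exposed to compound 15 min; substrates then added and fluorescence change tracked over 30 min.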
JMJD2A Tudor – qHTS Assay for Inhibitors of JMJD2A-Tudor Domain | Lysine-specific demethylase 4A (Homo sapiens), O75164 | AlphaScreen JMJD2A-Tudor / H3K4me3 peptide binding | Potency, µM (doses to about 114 µM), inactives show at the top dose activity change, negative = inhibition, usual class: inhibitors | 4.4% of 390,000 active; also: % is scaled to controls: 0 for no effect and ±100 for the full control effect; nearly all actives have a fitted effect of over 50% in size
Target sequence (O75164 whole entry, looked up, the tested form may be a part): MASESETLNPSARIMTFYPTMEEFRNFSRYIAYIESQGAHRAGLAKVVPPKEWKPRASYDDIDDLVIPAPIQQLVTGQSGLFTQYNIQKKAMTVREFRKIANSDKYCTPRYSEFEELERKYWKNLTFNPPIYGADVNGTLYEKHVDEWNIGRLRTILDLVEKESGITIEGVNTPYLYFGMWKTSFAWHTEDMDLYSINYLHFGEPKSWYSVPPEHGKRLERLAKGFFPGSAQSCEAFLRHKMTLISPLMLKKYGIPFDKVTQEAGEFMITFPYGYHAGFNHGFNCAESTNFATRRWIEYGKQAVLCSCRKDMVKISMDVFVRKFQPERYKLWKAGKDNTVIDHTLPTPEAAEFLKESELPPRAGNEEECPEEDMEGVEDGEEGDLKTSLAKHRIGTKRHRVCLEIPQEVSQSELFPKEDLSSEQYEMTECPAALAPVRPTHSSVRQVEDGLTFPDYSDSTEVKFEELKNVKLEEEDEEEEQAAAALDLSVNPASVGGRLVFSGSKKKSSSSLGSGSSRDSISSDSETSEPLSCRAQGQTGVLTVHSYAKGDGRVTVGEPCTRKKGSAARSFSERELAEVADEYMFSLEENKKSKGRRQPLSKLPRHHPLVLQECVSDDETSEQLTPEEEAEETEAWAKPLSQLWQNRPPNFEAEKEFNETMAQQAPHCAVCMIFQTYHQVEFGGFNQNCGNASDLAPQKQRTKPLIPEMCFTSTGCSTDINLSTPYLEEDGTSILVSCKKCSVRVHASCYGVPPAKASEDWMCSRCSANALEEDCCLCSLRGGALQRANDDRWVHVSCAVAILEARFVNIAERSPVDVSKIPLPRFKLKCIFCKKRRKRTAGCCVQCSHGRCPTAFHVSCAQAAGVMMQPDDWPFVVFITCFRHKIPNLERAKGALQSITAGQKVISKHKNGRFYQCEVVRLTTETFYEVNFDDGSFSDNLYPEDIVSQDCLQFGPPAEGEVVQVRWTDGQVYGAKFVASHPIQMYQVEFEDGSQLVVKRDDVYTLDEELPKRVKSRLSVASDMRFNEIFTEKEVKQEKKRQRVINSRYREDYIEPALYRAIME
G9a block – qHTS Assay for Inhibitors of Histone Lysine Methyltransferase G9a; 8.8% of 350,000 active; G9a H3K9 monomethylation, AlphaScreen, 2 h; AID 504332, 2011; Histone-lysine N-methyltransferase EHMT2 (Homo sapiens), Q96KQ7; Potency, µM (doses to about 102 µM), for inactives: at the highest dose activity, negative = inhibition, most hits filed as inhibitors; also: % is scaled to controls: 0 for no effect and ±100 for the full control effect; nearly all actives have a fitted effect of over 75% in size
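Step 1: enzyme (final 20 nM) with compound, 15 min RT. Step 2: substrate peptide 500 nM and SAM 20 uM, 2 h RT. Step 3: anti-H3K9me1 antibody and AlphaScreen beads, 10 min, then plate read.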
L3MBTL1 inh – qHTS Assay for the Inhibitors of L3MBTL1; AlphaScreen L3MBTL1–H3K9me1 peptide binding; Potency, µM (series often up to 57.1 µM), for inactives: top-dose activity, negative = inhibition, usual class: inhibitors; Lethal(3)malignant brain tumor-like protein 1 (Homo sapiens), Q9Y468; 0.66% of 230,000 active; AID 485360, 2010; also: % is scaled to controls: 0 for no effect and ±100 for the full control effect; nearly all actives have a fitted effect of over 60% in size
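Read-out is AlphaScreen signal from streptavidin donor and nickel chelate acceptor beads (10 ug/mL final each) bridging L3MBTL1 (50 nM) and biotinylated K9-monomethylated H3(1-15) peptide (75 nM), after 30 min compound exposure at room temperature.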
BAZ2B block – qHTS Assay for Inhibitors of BAZ2B; AlphaScreen BAZ2B-H3K14Ac peptide displacement; 4.4% of 360,000 active; Potency, µM (highest dose often 114 µM), without a hit: at the highest dose activity change, negative = inhibition, most hits filed as inhibitors; Bromodomain adjacent to zinc finger domain protein 2B (Homo sapiens), Q9UIF8; also: % is scaled to controls: 0 for no effect and ±100 for the full control effect; nearly all actives have a fitted effect of over 60% in size
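Inhibition is scored as reduced AlphaScreen emission. The BAZ2B/b-H3(5-23)K14Ac complex (50 nM each) in PBS pH 7.4, 0.01% Tween-20 meets compound (up to 110 uM) for 30 min at RT before bead addition.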
Active calls of the source: *; ? = inconclusive; . = not tested or not shown; [ ] = remark or other dose. Sampled rows, rich in hits. Any-hit rate of the full collection: about 12%. Calls follow the shape of the dose curve; as a rule, active = well fitted curve in the direction sought with a large enough effect; inconclusive = small, poorly fitted or top-dose-only effect, or another doubt; inactive = no such curve, though single readings can be large; an effect the other way counts as inactive or inconclusive. Potency is read from the fitted curve at half-maximal effect.

SMILES | HP1b binding inh | Sfp inh | JMJD2A Tudor | G9a block | L3MBTL1 inh | BAZ2B block
Oc1cccnc1CCc1ccccc1 | 17% | 8% | -1% | . | 20% | -3%
O=C(NCC(O)CO)c1csc(Nc2cccc3ccccc23)n1 (stereo not drawn) | 35% | -18% | -26% | 40µM* | -6% | ?
CCC1CCCCN1C(=O)NC(=O)c1ccccc1 (stereo not drawn) | 38% | 20% | -3% | 35% | . | -18%
COc1ccc(OC)c(NC(=O)c2ccc3c(c2)c(C)c(C)n3Cc2ccc(F)cc2)c1 | 15% | . | ? | ? | . | 25µM*
COC(=O)c1cc(=O)n(-c2ccc(F)cc2)c(=Nc2ccc(F)cc2)s1 | -14% | 4% | ? | 40µM* | -13% | ?
CC(C)CCn1c(SCc2ccc(F)cc2Cl)nc2ccsc2c1=O | 88% | . | 27% | -4%[59 µM] | . | 4%
COCCn1nnnc1SCC(=O)c1ccccc1 | 41% | 50µM* | 0% | 38%[2.33 µM] | . | 4%
COc1ccc(CN2CCNC(=O)C2CC(=O)NC2CCCC2)c(C)c1C (stereo not drawn) | 12% | -5% | 20µM* | 45µM* | . | ?
O=c1oc2ccccc2n1CCn1c2ccccc2c2nc3ccccc3nc21 | 51% | 15% | -19% | 20µM* | -8% | 0%
CCOC(=O)c1ccccc1NC(=O)Cn1c(=O)n(Cc2nc(-c3ccccc3)no2)c(=O)c2ccccc21 | 29% | . | -3% | -5%[59 µM] | . | -21%
CNc1ccc(Br)cc(C(=O)/C=C/c2cccc(OC)c2)c1=O | ? | 20µM* | 45µM* | 7.9µM* | ? | 45µM*
Cc1cc2c(s1)c1cnn(Cc3cc(F)c(F)c(F)c3F)c(=O)c1n2C | . | . | -8% | . | . | .
CCOc1nc(SC(C(C)=O)C(=O)Nc2ccccc2)nc(N(C)C)n1 (stereo not drawn) | 39% | -10% | 79µM* | 13µM* | 4% | -25%
CCNC(=S)N/N=C/c1ccc(-c2ccccc2)o1 | -13% | 0% | ? | -7%[59 µM] | -18% | ?
CCc1nnc(NC(=O)CSc2nnc(CSc3nc(C)cc(C)n3)o2)s1 | 25% | 50µM* | -24% | 40µM* | 2% | -8%
CCOc1ccc(NC(=O)NCc2ccc3c(c2)CCN3C(C)=O)cc1 | 9%[57 µM] | . | -8% | 4%[59 µM] | . | 2%
O=C(CSc1nc2ncc(Br)cc2[nH]1)c1cccc([N+](=O)[O-])c1 | 20% | 7% | -34% | 45µM* | -7% | -12%
O=C(O)c1cc(N=Cc2c(O)c3ccccc3oc2=O)ccc1O | 12% | ? | -22% | 50µM* | . | -20%
Cc1cc(C)c(NC(=O)Cn2c(=O)n(CCC(C)C)c(=O)c3cccnc32)c(C)c1 | 7% | . | -17% | 11%[59 µM] | . | 5%
CCN1CCN(C(c2ccccc2)c2c(O)cc(C)n(Cc3ccco3)c2=O)CC1 (stereo not drawn) | 14%[57 µM] | . | ? | ? | . | -19%
Cc1ccc(-c2c(C(=O)N/N=C/c3ccc(C)o3)nnn2-c2nonc2N)cc1 | 26% | 50µM* | 5% | . | . | -25%
CN(C)CCCN(C(=O)CCc1ccccc1)c1nc2ccc(Cl)cc2s1 | 7% | ? | -12% | ? | -12% | ?
CC(=O)NCCCC(=O)NNC1CC(=O)N(c2cccc(Cl)c2)C1=O (stereo not drawn) | -24% | ? | -16% | 5.6µM* | 1% | -5%
COc1cc(CN2CCC(C(=O)NC3CCCC3)CC2)ccc1O | ? | -19% | ? | ? | 0% | 32µM*
CC(Oc1ccccc1)C(=O)OCc1cc(=O)n2nc(C(C)C)sc2n1 (stereo not drawn) | 7% | . | -4% | 18%[59 µM] | . | -4%
SMILES | HP1b binding inh | Sfp inh | JMJD2A Tudor | G9a block | L3MBTL1 inh | BAZ2B block
Cn1c(=O)[nH]c(=O)c2c1nc(SCCN1CCCCC1)n2Cc1ccccc1 | 48% | 16% | -1% | -7%[12.7 µM] | 10% | 0%
COc1cc(CNCc2ccccc2)ccc1OCC(O)c1ccccc1 (stereo not drawn) | -8% | -13% | 20µM* | 11µM* | . | ?
CC(C)(C)C(=O)Nc1ccc2nc(SCC(=O)N3CCc4ccccc43)sc2c1 | 24% | . | -16% | 0%[59 µM] | . | 3%
CNC(=O)/C(C#N)=C/c1c(N2CCN(c3ccccc3)CC2)nc2c(C)cccn2c1=O | -16% | 15% | -14% | 20%[2.33 µM] | . | -2%
COc1ccccc1C1N=C(Nc2nc3ccccc3o2)NC2=C1C(=O)CC(C)(C)C2 (stereo not drawn) | 5%[57 µM] | . | -19%[57.1 µM] | . | . | .
CC(C)N1CSC(=S)N(Cc2ccccc2)C1 | 9% | -6% | -14% | 32µM* | -11% | -10%
COc1ccc(NC(=O)CSc2ccc(F)cc2)cc1S(=O)(=O)N1CCCCC1 | 38% | -16% | -13% | 17% | -14% | 5%
CCCN(C/C=C/I)C1CCc2cccc(O)c2C1 (stereo not drawn) | . | -13% | . | -44%[59 µM] | . | .
O=C(CCCN1C(=O)/C(=C/c2ccccc2)SC1=S)N1CCOCC1 | ? | -7% | -36% | 79µM* | . | 40µM*
COc1ccccc1/C=C/C1=NC(=C\C=C/c2ccccc2)/C(=O)O1 | ? | 0% | 56µM* | ? | 1% | ?
O=c1c(CN2CCN(c3cccc(Cl)c3)CC2)coc2c(Cl)cc(Cl)cc12 | 53% | ? | -14% | ? | 11% | 0%
CSc1ncc(Cl)c(C(=O)Nc2ccc(S(=O)(=O)N3CCC(C)CC3)cc2)n1 | 35% | . | -17% | -23%[59 µM] | . | -21%
Cc1ccc(-c2cnc(SCCNC(=O)c3ccco3)[nH]2)cc1 | 0% | . | -21% | 45µM* | 0% | -34%
CCOc1cc(/C=C2\C(=O)N(c3nc(-c4ccc(Br)cc4)cs3)N=C2c2ccccc2)ccc1O | ? | -27% | ? | ? | . | ?
COc1ccc(/C(O)=C/C(=O)C(=O)Nc2c(C)n(C)n(-c3ccccc3)c2=O)cc1 | 9% | 3% | 22µM* | ? | 3% | ?

Screens as filed in PubChem BioAssay.
